# Screen size: about 300,000 compounds; about 1,700 (0.57%) were called active. Inconclusive results (about 2%) are left out. The list comes from a sample in which actives are over-represented; it also holds similar structures and randomly drawn compounds. Values without a mark were called inactive.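 Rule for the calls: active = growth inhibition above about 58% in most replicates (limit read from the data, passing the limit was not always enough); inconclusive = exactly half the replicates above a set limit; inactive = most replicates below a set limit.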
# Assay: C. albicans growth inhibition with fluconazole, primary screen, CaCi-2 strain, Alamar Blue fluorescence (AID 1979);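 note: all wells also contain fluconazole at 8 µg/ml as a sub-toxic cotreatment; 0% = median of DMSO wells and 100% = median of geldanamycin control wells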
# Conditions: C. albicans CaCi-2 (fluconazole-resistant clinical isolate) + fluconazole, 48 h, active compounds read high, concentration not given here
row,Compound,growth inhibition
1,COc1ccccc1C1=NCc2nnc(CSC)n2-c2ccc(Cl)cc21,2.88%
2,Cc1nn(-c2ccccc2)c(C)c1NC(=O)COC(=O)Cc1ccccc1,-2.49%
3,COc1ccccc1NC(=O)N1C[C@@H]2C[C@@H](C1)c1cccc(=O)n1C2,7.25%
4,Cc1cc2ccccn2c1C(C[N+](=O)[O-])c1c(F)cccc1Cl (stereo not given),88.5% (active)
5,Cc1cccc(-n2c(O)c(C=Nc3ccccc3N)c(=O)[nH]c2=O)c1,103% (active)
6,COc1ccc(S(=O)(=O)NCc2ccc(C(=O)N3CCC4(CC3)OCCO4)cc2)cc1,-9.32%
7,C/C(=N/O)c1ccc2ccc3ccccc3c2c1,-4.17%
8,CC1=CC(=Cc2sc3ccccc3[n+]2C)C=C(C)O1,103% (active)
9,CNCC(O)c1cc(F)c(OCc2ccccc2)c(OCc2ccccc2)c1F (stereo not given),-32.5%
10,Cc1cccc(-n2c(O)c(C=NC34CN5CN(CN(C5)C3)C4)c(=O)[nH]c2=O)c1,-4%
11,Cc1cccc(-n2c(O)c(/C=N/N3CCOCC3)c(=O)[nH]c2=S)c1,12.2%
12,O=C(Cc1ccccc1)N1CCN(C2CCCCCC2)CC1,-12%
13,CC1=C(C(=O)Nc2ccccc2)SCCO1,0.0228%
14,CC(C)(C)c1ccc(OC(=O)N2CCCCC2)cc1,11.1%
15,C=CCN1C(=O)NC(=O)/C(=C/c2ccc(OCC(=O)Nc3ccc(C)cc3)cc2)C1=O,-16.2%
